{"source": "PubChem BioAssay AID1852", "about": "(Sanford-Burnham Center for Chemical Genomics, 2009)", "note": "About 1,100 (44%) of roughly 2,500 compounds were called active.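 The calls were made as follows: active = inhibition above 50% at 4 µM in the single-point screen; inactive = inhibition of 50% or less.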 The set was probably picked from earlier hits. This is one part of the list.", "data": [{"assay": "blockers of TNF-a NF-kB luciferase induction – cell-based, HEK293T NF-kB-Luc, luminescence, selectivity assay for NOD1/NOD2 signaling inhibitor project, primary screen (AID 1852)", "conditions": "TNF-a induced, 14 h, at 4 µM, hits give high values", "values": [{"smiles": "O=C1CSC(c2cccnc2)N1CCc1ccccn1", "note": "(centres undefined)", "inhibition": "0.7% (inactive)"}, {"smiles": "COc1cc(Cl)c(C)cc1NC(=O)CN(C)Cc1cccc(OC)c1OC", "inhibition": "57.5% (active)"}, {"smiles": "O=C(CCl)Nc1ccccc1Sc1ccc(Cl)cc1", "inhibition": "33.5% (inactive)"}, {"smiles": "CCN1/C(=C/c2ccc3cc(C)ccc3[n+]2CC)Sc2ccccc21", "inhibition": "76.1% (active)"}, {"smiles": "NS(=O)(=O)c1ccc(NC(=O)c2cc(Cl)ccc2Cl)cc1", "inhibition": "14.7% (inactive)"}, {"smiles": "O=C(CNC(=O)c1cccc(Br)c1)N/N=C/c1cc(Br)cc(Br)c1O", "inhibition": "11.3% (inactive)"}, {"smiles": "O=C(Nc1nc2ccccc2[nH]1)c1cc(F)cc(F)c1", "inhibition": "80.3% (active)"}, {"smiles": "CC(C)(C)c1ccc(C(=O)O/N=C(\\N)c2ccccc2)cc1", "inhibition": "51% (active)"}, {"smiles": "CC[n+]1c(/C=C2\\Sc3ccccc3N2C)ccc2cccc(C)c21", "inhibition": "70.3% (active)"}, {"smiles": "Cc1nc(N2CCC(C)CC2)c2c(C)c(C(=O)Nc3cc(F)ccc3C)sc2n1", "inhibition": "-61.2% (inactive)"}, {"smiles": "COc1ccc2cc3cc(C(=O)NCCc4ccc(OC)c(OC)c4)oc3nc2c1", "inhibition": "-4.4% (inactive)"}, {"smiles": "Cc1ccc(NC(=O)c2cc(=O)c3ccccc3o2)cc1S(=O)(=O)N1CCCCC1", "inhibition": "23.9% (inactive)"}, {"smiles": "CC(=O)NC(c1ccc2ccccc2c1)c1ccc2cccnc2c1O", "note": "(centres undefined)", "inhibition": "75.2% (active)"}, {"smiles": "COc1ccc2cc(C(N)=O)c(=Nc3ccc(C)cc3)oc2c1", "inhibition": "62.3% (active)"}, {"smiles": "Cc1ccc(-c2ccc(=O)n(Cc3ccc(F)cc3)n2)cc1", "inhibition": "-22.8% (inactive)"}, {"smiles": "COCC(C)n1c(C)cc(C(=O)COc2ccc(C)nc2[N+](=O)[O-])c1C", "note": "(centres undefined)", "inhibition": "41% (inactive)"}, {"smiles": "O=C(/C=C/c1ccc(Cl)cc1Cl)N1CCN(c2ccccc2[N+](=O)[O-])CC1", "inhibition": "-38.9% (inactive)"}, {"smiles": "O=C(O)CCSc1ncnc2sc(-c3ccccc3)cc12", "inhibition": "43.8% (inactive)"}, {"smiles": "CC(=O)Nc1ccc(C(=O)Nc2nc(-c3cc(C)n(Cc4ccccc4)c3C)cs2)cc1", "inhibition": "20.1% (inactive)"}, {"smiles": "CN(Cc1ccc(Cl)cc1)C(=O)CCl", "inhibition": "9.6% (inactive)"}, {"smiles": "O=C(O)CCCN1C(=O)/C(=C\\C(Cl)=C\\c2ccccc2)SC1=S", "inhibition": "77.9% (active)"}, {"smiles": "CCCN(CCC)S(=O)(=O)c1ccc(C(=O)Nc2nnc(-c3cc(OC)cc(OC)c3)o2)cc1", "inhibition": "68.9% (active)"}, {"smiles": "Cc1ccc(S(=O)(=O)Nc2ccccc2/C=N/c2nc3ccccc3n2C)cc1", "inhibition": "89.4% (active)"}, {"smiles": "O=C(/C(=C/c1cccc(Cl)c1)c1nc2ccccc2[nH]1)c1ccccc1", "inhibition": "31.9% (inactive)"}]}]}
